The record followed here is the supplement of paper PMC7156485.

± gives the standard deviation of the averaged measurements.

Common to all, as to conditions: concentration: 10 µM; 24 h
Assay [1] deals with HCC1569. The assay can be described thus: cell number relative to DMSO (% of DMSO); higher = more cells (less growth inhibition / toxicity). The essentials: (§1)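 H1.0 nuclear intensity or cell number is expressed as percent of the plate control, with the median of replicates taken. HCC1569 and TDF cells were treated with compounds at 10 µM for 24 h at 37 °C, in triplicate, then fixed and immunostained for H1.0 with DAPI as a nuclear stain. HCC1569 values were smoothed to correct for positional effects.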

Assay [2] relates to TDF. Described as above. In a few lines: as §1
Assay [3] relates to TDF. Description: H1.0 immunofluorescence intensity relative to DMSO (% of DMSO); higher = stronger H1.0 induction, active = 120 or more. The essentials:
as §1

Assay [4] deals with HCC1569. The assay can be described thus: H1.0 immunofluorescence intensity relative to DMSO (% of DMSO); higher = stronger H1.0 induction, active = 140 or more. The essentials:
as §1
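Throughout, for H1.0 immunofluorescence intensity relative to DMSO: TDF is a line of transformed human dermal fibroblasts of mesenchymal origin.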
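Throughout, for cell number relative to DMSO: TDF denotes transformed human dermal fibroblasts of mesenchymal origin.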

For the compound `CS(=O)(=O)O.S=C=Nc1cccc(C2(N3CCCCC3)CCCCC2)c1` [Metaphit methanesulfonate], the cell number in the assay on HCC1569 [1] is 106; in the assay with TDF [2], 107. Besides, the H1.0 immunofluorescence intensity in the assay with TDF [3] was 83.4 (inactive); in the assay on HCC1569 [4], 94.5 (inactive).
In the same order, the values of `O=[N+]([O-])c1ncc[nH]1` [Azomycin] are 100, 92.6, 97.8 (inactive) and 93.7 (inactive).
The corresponding values for `CC(C)C1(NC(=O)C2CC3c4cccc5[nH]cc(c45)CC3N(C)C2)OC2(O)C3CCCN3C(=O)C(Cc3ccccc3)N2C1=O` (stereo not drawn) [Dihydroergocristine] are 104, 100, 90.4 (inactive) and 117 (inactive).
The corresponding values for `N#CC(C#N)=Cc1cc(O)c(O)c(O)c1` [Tyrphostin 25] are 91.1, 89.8, 102 (inactive) and 113 (inactive).
On to `Cl.O=C(CCCN1CCC2(CC1)C(=O)N(CCc1ccc(N=C=S)cc1)CN2c1ccccc1)c1ccc(F)cc1` [N-(p-Isothiocyanatophenethyl)spiperone hydrochloride], for which the cell number in the assay on HCC1569 [1] was found to be 82.7; in the assay on TDF [2], 74. Moreover, the figures for the H1.0 immunofluorescence intensity in the assay with TDF [3] and with HCC1569 [4] were 128 (active) and 149 (active), respectively.
In the same order, the values of `Cl.OCc1cnc[nH]1` [4-Imidazolemethanol hydrochloride] are 99.6, 102, 93.3 (inactive) and 94.1 (inactive).
On to `CCCCCCCCCCCCCC(=O)OC1C(C)C2(O)C(C=C(CO)CC3(O)C(=O)C(C)=CC32)C2C(C)(C)C12OC(C)=O` (stereo not drawn) [4alpha-Phorbol-12-myristate-13-acetate], for which the values for the cell number in the assay with HCC1569 [1] and in the assay with TDF [2] were 98.4 and 111, respectively. Besides, the H1.0 immunofluorescence intensity in the assay on TDF [3] is 95.6 (inactive); in the assay on HCC1569 [4], 108 (inactive).
In the same order, the values of `Br.COC1CC=C2CCN3CCC4=C(CC(=O)OC4)C23C1` (stereo not drawn) [Dihydro-beta-erythroidine hydrobromide] are 104, 98.2, 91.6 (inactive) and 93.8 (inactive).
The corresponding values for `CCCCCC=CCC=CCC=CCC=CCCCC(=O)NCCc1ccc(O)c(O)c1` [Arachidonyl dopamine] are 87.9, 91.8, 94.9 (inactive) and 124 (inactive).
The corresponding values for `COC1=CC(=O)OC(C=Cc2ccccc2)C1` (racemic) are 104, 92, 95.5 (inactive) and 83 (inactive).
With `CN(c1nc2ccccc2s1)C1CCN(CC(O)COc2ccc(F)c(F)c2)CC1.Cl.Cl` (stereo not drawn), the values for the cell number in the assay on HCC1569 [1] and in the assay with TDF [2] were 84.8 and 88.9, respectively. In addition, the H1.0 immunofluorescence intensity in the assay on TDF [3] was 99 (inactive); in the assay on HCC1569 [4] it was 141 (active).
The corresponding values for `Cl.Oc1ccc2c3c1OC1C(O)CCC4(O)C(C2)N(CC2CCC2)CCC314` (stereo not drawn) [Nalbuphine hydrochloride] are 105, 104, 92.6 (inactive) and 88.2 (inactive).
For the compound `CNC(=O)Oc1ccc2c(c1)C1(C)CCN(C)C1N2C` (single isomer, unassigned; (-)) [(-)-Physostigmine], the cell number stood at 98.8 in the assay on HCC1569 [1] and 118 in the assay on TDF [2]. The H1.0 immunofluorescence intensity with TDF [3] was 96.7 (inactive); with HCC1569 [4], 94.3 (inactive).
In the same order, the values of `COc1ccc2c(c1O)-c1cccc3c1C(C2)N(C)CC3.Cl` (stereo not drawn) [R(-)-Apocodeine hydrochloride] are 103, 89.9, 97.6 (inactive) and 87.5 (inactive).
The corresponding values for `CC1=C(O)C(=O)C=C2C1=CC=C1C2(C)CCC2(C)C3CC(C)(C(=O)O)CCC3(C)CCC12C` (stereo not drawn) [Celastrol] are 38, 64, 120 (inactive) and 114 (inactive).
In the same order, the values of `[Cl-].c1ccc2c(c1)[I+]c1ccccc1-2` [Diphenyleneiodonium chloride] are 61.4, 34, 123 (active) and 125 (inactive).
`CNC1CC2OC(C)(C1OC)n1c3ccccc3c3c4c(c5c6ccccc6n2c5c31)C(=O)NC4` (stereo not drawn) [Staurosporine, Streptomyces sp.]: the cell number in the assay on HCC1569 [1] turned out to be 56.3 ± 58; with TDF [2] it was 47.9 ± 67. Also, the H1.0 immunofluorescence intensity with TDF [3] is 149 (active); in the assay on HCC1569 [4], 84.1 (inactive).
The corresponding values for `COC(C)C(O)(C(=O)OCC1=CCN2CCC(O)C12)C(C)C` (stereo not drawn) [Heliotrine] are 99.8, 105, 91.4 (inactive) and 90.6 (inactive).
Turning to `CN1CC(CO)C=C2c3cccc4[nH]cc(c34)CC21` (stereo not drawn) [Lysergol], the cell number in the assay on HCC1569 [1] stood at 100; with TDF [2] it was 106. Moreover, the H1.0 immunofluorescence intensity in the assay on TDF [3] was 102 (inactive); with HCC1569 [4], 87.6 (inactive).
With `C1CCc2nnnn2CC1` [Pentylenetetrazole], the cell number worked out at 102 with HCC1569 [1] and 113 with TDF [2]. In addition, the H1.0 immunofluorescence intensity was 99 (inactive) with TDF [3] and 98.1 (inactive) in the assay with HCC1569 [4].
In the same order, the values of `Cl.NCCc1c[nH]c2ccccc12` [Tryptamine hydrochloride] are 99.1, 98.5, 95.5 (inactive) and 97.2 (inactive).
The corresponding values for `C=C1C2CC3(C1O)C1CC4C5(C)CCC(O)C4(C1N(CC)C5)C3CC2=O` (stereo not drawn) [Songorine] are 101, 108, 90 (inactive) and 91.7 (inactive).
